PubChem BioAssay (NCATS)
Unmarked numbers belong to inactive results. Results filed as inconclusive are left out. A call without a number means that no potency is given here. The source made the active and inactive calls. Calls follow the shape of the dose curve; as a rule, active = well fitted curve in the direction sought with a large enough effect; inconclusive = small, poorly fitted or top-dose-only effect, or another doubt; inactive = no such curve, though single readings can be large; an effect the other way counts as inactive or inconclusive. Numbered stars: 1 amine (or outer) side, 2 acyl side, 3 side chain; on linkers, the order of the positions; unused ones are H or OH. Bridge positions count the residues as written; N and C are the ends. Square brackets hold non-standard residues; d marks the D form. Peptide text beside a SMILES is read from it. ξ: configuration not given here. Phe(3R-OH) = O=C([C@@H](N[*:1])[C@H](O[*:3])c1ccccc1)[*:2]; NMeTrp(4-OMe) = CN[C@@H](Cc1c[nH]c2cccc(OC)c12)C(=O)O; ξThr(3R)(O-yl) = C[C@@H](O[*:3])C(N[*:1])C(=O)[*:2]; NMeThr(3ξ) = CN[C@H](C(=O)O)C(C)O; NMeL = CN[C@@H](CC(C)C)C(=O)O; NMeV = CN[C@H](C(=O)O)C(C)C; ξIle = CC[C@H](C)C(N)C(=O)O; ξV = CC(C)C(N)C(=O)O

Key:
[1] = tested on: Zika virus NS2B-NS3 protease (linked construct); test: Primary screen NINDS Rhodamine qHTS for Zika virus inhibitors (AID 1347160); also: nearly all actives have a fitted effect of over 55% in size; also: potency is read from the fitted curve at half-maximal effect
In short: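 Rhodamine110-peptide cleavage (1.5 µM substrate) by 25 nM linked NS2B-NS3 enzyme at pH 8.0 (Tris, Tween 20), after 15 min RT preincubation with compounds; 15-min fluorescence change normalized to controls and Hill-fitted.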

[2] = OV-KATE Cancer Cell Toxicity qHTS against the NCATS CANVASS Library (AID 1347345)
In short: (§1)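 1000 cells/well; 4 h settle; 11-pnt titration; 72 h, 37 degrees C, 5% CO2; CellTiter-Glo, 15min RT; luminescence read.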

[3] = HPAF-II Cancer Cell Toxicity qHTS against the NCATS CANVASS Library (AID 1347346); also: nearly all actives have a fitted effect of over 55% in size; also: potency is read from the fitted curve at half-maximal effect
In short: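 First, HPAF-II cells are plated (1000 cells/well) and held 4 h at 37 degrees C. Next, compounds are pin-transferred as an 11-point series. After 72 h, CellTiter-Glo is added and luminescence measured.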

[4] = UWB1.289 Cancer Cell Toxicity qHTS against the NCATS CANVASS Library (AID 1347347); also: nearly all actives have a fitted effect of over 60% in size
In short: as §1

[5] = Panc-1005 Cancer Cell Toxicity qHTS against the NCATS CANVASS Library (AID 1347349); also: series mostly up to about 38 µM; nearly all actives have a fitted effect of over 60% in size
In short: as §1

[6] = U-118MG Cancer Cell Toxicity qHTS against the NCATS CANVASS Library (AID 1347351)
In short: as §1

[7] = COV-362 Cancer Cell Toxicity qHTS against the NCATS CANVASS Library (AID 1347352); also: series mostly up to about 38 µM
In short: (§2)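 First, 1000 cells go into each well and rest for 4 hours. Next, an 11-point dilution range is pinned in. Plates then incubate 72 hours before CellTiter-Glo addition and luminescence reading.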

[8] = A2780 Cisplatin Sensitive Ovarian Cancer Cell Toxicity qHTS against the NCATS CANVASS Library (AID 1347353); also: nearly all actives have a fitted effect of over 60% in size
In short: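 Cells are plated at 750 per well and rest for 4 hours. Compounds are added across eleven concentrations, and incubated 72 hours before ATP is quantified by luminescence.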

[9] = UWB1.289-WTBRCA1 Cancer Cell Toxicity qHTS against the NCATS CANVASS Library (AID 1347354)
In short: as §2

[10] = HEK293 18hr Apoptosis Induction qHTS against the NCATS CANVASS Library (AID 1347357)
In short: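 Cells seeded at 500/well in DMEM + 10% FBS. Compounds pinned, 11 concentrations. 18 h, 37 degrees C/5% CO2. Caspase-Glo 3/7 added, 15 min RT dark, luminescence read.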

[11] = HEK293 12hr Apoptosis Induction qHTS against the NCATS CANVASS Library (AID 1347361)
In short: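 Cells are seeded, dosed with an 11-point compound series and incubated 12 hours. Caspase-3/7 activity is detected by luminescent DEVD-substrate reagent after 15 minutes at room temperature.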

[12] = qHTS for ATAD5 Agonist screened against the NCATS CANVASS Library (AID 1347367);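 also: luciferase reporter driven by ATAD5 which rises upon DNA damage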
In short: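 HEK293T-ATAD5 luc reporter; 2000 cells/well; 5hr settle; cpd 11-pt qHTS; 16hr 37C 5% CO2 dark; viability by CellTiter-Fluor (AFC fluorescence); then luciferase luminescence, 30min RT.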

[13] = MCF7 Cancer Cell Toxicity qHTS against the NCATS CANVASS Library (AID 1347369)
In short: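 Cells seeded at 500/well, then compound pinned. Plates incubated 72 hr at 37C, 5% CO2. CellTiterGlo added; luminescence read.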

[14] = qHTS for ATAD5 Antagonist screened against the NCATS CANVASS Library (AID 1347370);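 also: HEK293T cells carrying an ATAD5 luciferase reporter co-treated with 10 µM 5-fluorouridine; series mostly up to about 46 µM; nearly all actives have a fitted effect of over 65% in size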
In short: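 Compounds (11-point) co-dosed with 10 µM 5-FUrd for 16 h at 37 °C onto HEK293T-ATAD5 luciferase reporter cells. Viability measured by CellTiter-Fluor fluorescence, then ATAD5 reporter signal by luminescence.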

[15] = J3T Cancer Cell Toxicity qHTS against the NCATS CANVASS Library (AID 1347371)
In short: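 Luminescence from CellTiterGlo, reporting cellular ATP, serves as the viability measure after 72 hr compound treatment of J3T canine glioma cells seeded at 500 cells/well.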

[16] = biological target: Nuclear receptor subfamily 1 group I member 3 (Homo sapiens) (UniProt Q14994); test: qHTS for Constitutive Androstane Receptor (CAR) Agonist screened against the NCATS CANVASS Library (AID 1347373);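 also: every well also contained 1.5 µM PK11195 alongside the test compound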
Nuclear receptor subfamily 1 group I member 3 (Homo sapiens), sequence (Q14994 whole entry, looked up): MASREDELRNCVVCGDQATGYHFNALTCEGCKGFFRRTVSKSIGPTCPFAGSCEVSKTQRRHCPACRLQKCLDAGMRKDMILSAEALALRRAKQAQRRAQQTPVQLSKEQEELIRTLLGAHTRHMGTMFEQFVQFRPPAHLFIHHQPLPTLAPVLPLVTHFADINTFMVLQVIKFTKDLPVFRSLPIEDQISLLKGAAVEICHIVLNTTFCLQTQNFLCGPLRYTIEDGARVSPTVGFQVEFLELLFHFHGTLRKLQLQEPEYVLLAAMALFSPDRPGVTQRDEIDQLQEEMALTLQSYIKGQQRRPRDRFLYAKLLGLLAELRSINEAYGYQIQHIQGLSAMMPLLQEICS
In short: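 Cells were plated and allowed to attach for 4hr, then dosed with compound in an 11-point series alongside 1.5uM PK11195. After 24hr at 37C, viability was measured fluorometrically and CAR-driven CYP2B6 reporter luminescence was recorded.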

[17] = qHTS for Inflammasome Signaling Inhibitors: IL-1-beta AlphaLISA screen against the NCATS CANVASS Library (AID 1347379);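 also: human THP-1 cells primed with LPS then triggered with ATP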
In short: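 Secreted IL-1B from human THP-1 cells quantified by AlphaLISA 16 hr after compound addition (final up to 57.5 uM). A 1 hr compound pretreatment preceded inflammasome activation with 250 ng/mL LPS plus 1.25 mM ATP (final).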

[18] = Inflammasome Signaling qHTS Counterscreen: IL-1-beta AlphaLISA counterscreen against the NCATS CANVASS Library (AID 1347381);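 also: cell-free check with purified IL-1β in medium and no THP-1 cells; series mostly up to about 57 µM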
In short: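 Purified IL-1-beta (4 pg/well) + compound, 11-pt conc. series; acceptor beads 6 ug/mL + biotin-Ab 0.6 nM final, 1 h RT; SA-donor 24 ug/ml final, 30 min dark RT; read ex 680/em 615.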

[19] = Cytotoxicity qHTS for assessment of Hepg2 cells membrane integrity screened against the NCATS CANVASS Library (AID 1347387)
In short: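 Cells were seeded at 2000 per well and left overnight to attach. Compounds were pin-transferred to give 0.59 nM - 46 uM in an 11-point series and incubated 5 hr at 37C. CytoTox-ONE reagent was added and, after 10 min at room temperature, fluorescence (ex 560, em 590 nm) was read.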

[20] = Vero-766 cells viability qHTS against the NCATS CANVASS Library: Counterscreen for Zika virus inhibition assay (AID 1347394); also: series mostly up to about 46 µM; nearly all actives have a fitted effect of over 60% in size
In short: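 Vero 766, no virus; 1000 cells/well; o/n attach; cpd 11-pt; 72 h, 37C, 5% CO2; CTG luminescence; cell-free media wells = 100% inhibition.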

Structure (SMILES)	Potency [1]	Potency [2]	Potency [3]	Potency [4]	Potency [5]	Potency [6]	Potency [7]	Potency [8]	Potency [9]	Potency [10]	Potency [11]	Potency [12]	Potency [13]	Potency [14]	Potency [15]	outcome [16]	Potency [17]	outcome [18]	outcome [19]	Potency [20]
O=C(O)CC1OC(=O)c2c(O)cccc21 (stereo not given)	inactive	inactive	inactive	inactive	inactive	inactive	inactive	inactive	inactive	inactive	inactive	inactive	inactive	inactive	inactive	inactive	inactive	inactive	inactive	inactive
O=C(O)[C@@]12CO[C@@]3(O)C4CCN(CC[C@H]31)[C@H]4c1c2[nH]c2ccccc12	inactive	inactive	inactive	inactive	inactive	inactive	inactive	inactive	inactive	inactive	inactive	inactive	inactive	inactive	inactive	inactive	inactive	inactive	inactive	inactive
CC[C@H](C)C(NC(=O)[C@@H](NC)C(C)C)C(=O)NC1C(=O)N(C)[C@@H](C(C)O)C(=O)N[C@@H](C(C)C)C(=O)N(C)[C@@H](CC(C)C)C(=O)NC(C(C)C)C(=O)N(C)[C@@H](C(C)C)C(=O)N(C)[C@@H](Cc2c[nH]c3cccc(OC)c23)C(=O)N[C@@H](C(C)C)C(=O)N[C@@H]([C@H](O)c2ccccc2)C(=O)N[C@@H](C(C)C)C(=O)O[C@@H]1C (stereo partly drawn) (H-[NMeV][ξIle][ξThr(3R)(O-yl)][NMeThr(3ξ)]V[NMeL][ξV][NMeV][NMeTrp(4-OMe)]V[Phe(3R-OH)]V; ester 3-C)	inactive	inactive	11.9 µM (active)	inactive	inactive	inactive	inactive	inactive	inactive	inactive	inactive	inactive	inactive	inactive	inactive	inactive	inactive	inactive	inactive	inactive
C[C@@H]1C[C@H]2C[C@]3(CCCCN3C)[C@@H]3C[C@H]2[C@H](C1)N(C)C3	inactive	inactive	inactive	inactive	inactive	inactive	inactive	inactive	inactive	inactive	inactive	inactive	inactive	inactive	inactive	inactive	inactive	inactive	inactive	inactive
C/C=C/C[C@@H](C)[C@@H](O)[C@H]1C(=O)N[C@@H](CC)C(=O)N(C)CC(=O)N(C)[C@@H](CC(C)C)C(=O)N[C@@H](C(C)C)C(=O)N(C)[C@@H](CC(C)C)C(=O)N[C@@H](C)C(=O)N[C@H](C)C(=O)N(C)[C@@H](CC(C)C)C(=O)N(C)[C@@H](CC(C)C)C(=O)N(C)[C@H](C(C)C)C(=O)N1C	inactive																			
C[C@@H](CCC[C@]1(C)C(=O)C=C[C@]23C[C@H]4C[C@H](O[C@@]4(C)C2)C31)C(=O)N[C@@H](CO)C(=O)O (stereo not given in full)	inactive	inactive	inactive	inactive	inactive	inactive	inactive	inactive	inactive	inactive	inactive	inactive	inactive	inactive	inactive	inactive	inactive	inactive	inactive	inactive
COc1cc(O)c2c3c(c(O)cc(C)c13)C(=O)OC2	22 µM (active)	inactive	inactive	inactive	inactive	inactive	inactive	inactive	inactive	inactive	inactive	inactive	inactive	inactive	inactive	inactive	inactive	inactive	inactive	inactive
C=C1/C=C\C(CCC)=C\c2csc(n2)C(C)NC(=O)C[C@@]2(CC(=O)O)CCC(=C)[C@H](C1)S2 (stereo not given in full)	2.77 µM (active)	inactive	inactive	inactive	inactive	inactive	inactive	inactive	inactive	inactive	inactive	inactive	inactive	inactive	inactive	inactive	inactive	inactive	inactive	inactive
C[C@H]1C[C@@H]([C@@H]2CC[C@]34O[C@H](CC[C@@]35C[C@H](C)C(=O)O5)CN24)OC1=O	inactive	inactive	inactive	inactive	inactive	inactive	inactive	inactive	inactive	inactive	inactive	inactive	inactive	inactive	inactive	inactive	inactive	inactive	inactive	inactive
CC1(C)[C@H](Br)CC[C@]23C[C@]4(C)C(=O)CC12C[C@H]34	inactive	inactive	inactive	inactive	inactive	inactive	inactive	inactive	inactive	inactive	inactive	inactive	inactive	inactive	inactive		inactive	inactive	inactive	inactive
COc1cc(/C=C2/C(=O)N(c3ccc(O)cc3C(=O)O)[C@H](c3ccc(O)c(OC)c3)C2C(=O)Nc2ccc(O)cc2C(=O)O)ccc1O (stereo not given in full)	6.97 µM (active)	inactive	inactive	inactive	inactive	inactive	inactive	inactive	inactive	inactive	inactive	inactive	inactive	inactive	inactive	inactive	inactive	inactive	inactive	inactive
O=C(O)Cc1c[nH]c2ccccc12	inactive	inactive	inactive	inactive	inactive	inactive	inactive	inactive	inactive	inactive	inactive	inactive	inactive	inactive	inactive	inactive	inactive	inactive	inactive	inactive
